Experimental data as given in the antibiotic and cytotoxicity screens of Wong et al. (2023).
The whole screen tested about 39,000 compounds, of which about 1,500 (3.8%) were called active. The full list was thinned out, with actives kept by preference.

Test system: HSkMC (human skeletal muscle cells)
Experiment: cytotoxicity call (relative viability < 0.9)
Conditions: 10 µM

Structure (SMILES)	cytotoxicity call
COc1cccc(C#Cc2ccc([C@H]3[C@H](CO)N4C(=O)CN(S(=O)(=O)c5ccccc5C)C[C@@H]34)cc2)c1	inactive
COc1ccc(S(=O)(=O)N(C)C[C@H]2Oc3ccc(NC(=O)Nc4c(C)noc4C)cc3C(=O)N([C@@H](C)CO)C[C@H]2C)cc1	inactive
COc1ccc(CN(C)C[C@H]2OCCCC[C@@H](C)Oc3ccc(NC(=O)Nc4ccc(F)cc4)cc3C(=O)N([C@H](C)CO)C[C@H]2C)cc1	active
C[C@@H]1CN([C@H](C)CO)C(=O)Cc2cc(NC(=O)Nc3ccc(C(F)(F)F)cc3)ccc2O[C@H]1CN(C)Cc1ccncc1	inactive
C[C@@H]1CN([C@H](C)CO)S(=O)(=O)c2ccc(C3=CCCC3)cc2O[C@@H]1CN(C)C(=O)c1cnccn1	inactive
Cc1ccc(S(=O)(=O)Nc2ccc3c(c2)C(=O)N([C@H](C)CO)C[C@@H](C)[C@H](CN(C)Cc2ccc(C(F)(F)F)cc2)OCCCC[C@@H](C)O3)cc1	inactive
C[C@H](CO)N1C[C@H](C)[C@@H](CN(C)C(=O)NC2CCCCC2)Oc2c(NC(=O)Nc3cccc4ccccc34)cccc2C1=O	active
C[C@@H]1CN([C@H](C)CO)S(=O)(=O)c2ccc(C#Cc3ccncc3)cc2O[C@H]1CN(C)C(=O)C1CCOCC1	inactive
COCC#Cc1ccc2c(c1)O[C@@H](CN(C)S(=O)(=O)c1ccc(F)cc1)[C@@H](C)CN([C@@H](C)CO)S2(=O)=O	active
CC(C)NC(=O)Nc1ccc2c(c1)C(=O)N([C@H](C)CO)C[C@@H](C)[C@@H](CN(C)C(=O)NC1CCCCC1)O2	inactive
CCN1CCN(C2=C(NS(=O)(=O)c3ccc(Br)cc3)C(=O)c3ccccc3C2=O)CC1	inactive
Cc1ccc([C@@H]2CC(=O)N[C@@H]2C(N)=O)cc1	inactive
CO[C@H]1/C=C\O[C@@]2(C)Oc3c(C)c(O)c4c(c3C2=O)[C@]2(C=C(NC(=O)/C(C)=C\C=C/[C@@H](C)[C@@H](O)[C@@H](C)[C@@H](O)[C@@H](C)[C@@H](OC(C)=O)[C@@H]1C)C4=O)OCC(=O)O2	active
COc1ccc([C@H]2CC=CC[C@H](C)Oc3ccccc3C(=O)N(C)[C@@H](Cc3ccccc3)C(=O)N2)c(OC)c1	inactive
O=C1N[C@H](Cc2c[nH]c3ccccc23)COC(=O)[C@@H](Cc2ccc(F)cc2)CCC=CC[C@H]1CC(=O)N(CCO)Cc1ccccc1	inactive
Cc1ccc2[nH]c(=O)c(C3=NN(C(=O)CCC(=O)O)[C@H](c4ccc(Br)cc4)C3)c(-c3ccccc3)c2c1	inactive
O=C(C[C@H]1CC[C@@H]2[C@H](COC[C@H](O)CN2S(=O)(=O)c2cccc(F)c2)O1)NCCCN1CCOCC1	inactive
